Results from the supplement of paper PMC6555819.

Columns and labels:
Test in all cases: PBM binding z-score (relative to random genomic background probes); higher = stronger binding; sequences stand for … in GC…GCGATTGACAGCGTAGAATGAAGG
[1] = tested on: PPARg:RXRa DBDmut IVT, anti-RXR (DBD mutation: RXRa K156A/R161A, NR concentration 270 nM, RXRa partner concentration 90 nM)
Procedure, shortened: (§1)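 Scanned fluorescence from custom Agilent 4×180K protein-binding microarrays was regression-normalized. Binding z-scores use random background probes as reference. Ligand-free nuclear receptor dimers were incubated on the arrays for 1 h and detected with antibodies against each partner (one per run).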

[2] = tested on: PPARg:RXRa IVT, anti-PPARg (NR concentration 270 nM, RXRa partner concentration 90 nM)
Procedure, shortened: as §1

[3] = tested on: PPARg DBDmut:RXRa IVT, anti-PPARg (DBD mutation: PPARg1 K132A/R137A, NR concentration 270 nM, RXRa partner concentration 90 nM)
Procedure, shortened: as §1

[4] = tested on: PPARg DBDmut IVT, anti-PPARg (DBD mutation: PPARg1 K132A/R137A, NR concentration 270 nM)
Procedure, shortened: as §1

[5] = tested on: PPARg homodimer (NR concentration 180 nM)
Procedure, shortened: as §1

[6] = tested on: PXR:RXRa (NR concentration 270 nM, RXRa partner concentration 90 nM)
Procedure, shortened: as §1

[7] = tested on: PXR homodimer (NR concentration 270 nM)
Procedure, shortened: as §1

[8] = tested on: RARa:RXR (NR concentration 270 nM, RXRa partner concentration 90 nM)
Procedure, shortened: as §1

[9] = tested on: RARa homodimer (NR concentration 270 nM)
Procedure, shortened: as §1

[10] = tested on: RARb:RXRa (NR concentration 270 nM, RXRa partner concentration 90 nM)
Procedure, shortened: as §1

| Sequence | PBM binding z-score [1] | PBM binding z-score [2] | PBM binding z-score [3] | PBM binding z-score [4] | PBM binding z-score [5] | PBM binding z-score [6] | PBM binding z-score [7] | PBM binding z-score [8] | PBM binding z-score [9] | PBM binding z-score [10] |
| --- | --- | --- | --- | --- | --- | --- | --- | --- | --- | --- |
| TAGCCTAGGTCATTGGGCCGGTATAGTACGCATC | 1.71 | 3.19 | 0.219 | -0.308 | 0.812 | 1.39 | -0.428 | 1.95 | -0.0602 | 3.48 |
| CCTATTAGTTGACCAGAAGGGCAACCGAAGCTCG | 0.319 | 0.518 | -0.0786 | 0.481 | 1.64 | 0.463 | 0.906 | 0.452 | 2.07 | 1.61 |
| GCAGACACGTGAAACGCAGGTAACTCAGGGTGGC | -1.12 | -0.582 | -0.764 | -0.343 | -2.11 | -0.819 | -0.73 | -0.666 | -0.899 | -0.551 |
| TTACCTAGGTGAAAGGTCGTTGATGCACGCCTTG | 5.23 | 6.14 | 1.6 | 0.889 | 1.73 | 3.69 | 0.261 | 4.82 | -0.203 | 2.38 |
| CCTACTGGGCCATTCAGAGATCATTGATCATATG | 4.48 | 3.51 | 0.0285 | 0.282 | -0.3 | -0.546 | -0.622 | -0.523 | 0.13 | 0.0331 |
| TCAGACAGGTGAAGGTAACACAGGTACGCAGTCG | 2.57 | 1.37 | -0.146 | 0.0418 | 1.19 | 1.02 | 0.463 | 1.28 | 0.787 | 1.32 |
| CCGACTGGGGCAAGATTACCATAACGCACAGCCA | 2.97 | 2.41 | -0.0501 | -0.549 | -0.195 | -0.741 | -0.382 | -0.513 | -0.747 | 0.315 |
| CTCGAAAGGTCGTGCTCAGGTGAGTCTACCAAAC | 1.08 | 1.81 | -0.131 | -0.101 | 1.24 | 3.07 | 0.183 | 3.94 | -0.14 | 3.86 |
| ACTTACGGGTCAACGAGGTTAGAGCACGCGTATA | 3.74 | 4.28 | 0.679 | 0.825 | 2.64 | 4.7 | 1.33 | 4.99 | 0.957 | 4.2 |
| CCAGACAGGAGAAAGGTAACTCAGTCTGGTACGC | 0.0518 | -0.161 | -0.761 | -0.621 | 0.229 | -0.00799 | 0.153 | 0.168 | 0.262 | 0.234 |
| CCTCGGAGGACAACAGGAAGTCAGAGCTGCCAGA | -0.28 | -0.806 | -1.35 | -1.22 | 0.0465 | -0.665 | -0.485 | -0.454 | 0.0942 | 0.863 |
| CGTCCAAGGTCATAGCAGGTCAGTGAAGACAGAT | 3.54 | 4.67 | 0.604 | 1.12 | 3.76 | 6.05 | 2.47 | 5.07 | 1.79 | 5.09 |
| TCGTATAGGTAAAGGTGAAAGTCGAACGATATGA | 2.04 | 2.57 | 0.89 | 0.655 | 1.4 | 0.71 | 0.0439 | 1.58 | 0.749 | 2.07 |
| ATACCAAGGTGATCGTGAGGTGGTTGATACTAAC | 0.119 | 0.996 | 0.272 | 0.15 | 0.0507 | 0.417 | 0.167 | 0.474 | 0.144 | 0.774 |
| CCTTACGGGTCACTCCAGGTTATAGAATCGGAGT | 2.67 | 3.47 | 1.31 | 0.0238 | 1.95 | 5.29 | 0.455 | 4.11 | 0.74 | 3.68 |
| ATCGAGAGGTCGAAGGTGAGTATACCCACCCGAA | -0.545 | 1.62 | 0.516 | 0.104 | 0.129 | 2.42 | -0.494 | 3.29 | -0.646 | 2.8 |
| AATAGAGGGTCATCGTAGGCCAGAGTACGCACAG | 3.35 | 4.01 | 0.835 | 0.46 | 2.99 | 4.34 | 0.066 | 4.67 | 1.33 | 4.25 |
| GCTAGTTGGTCAGTAAAAGGTCTCACACCGGTCG | 0.501 | 0.748 | 0.0123 | -0.176 | 0.542 | -0.0714 | 0.00189 | 0.298 | -0.00415 | 1.19 |
| CGTCCAAGGTCAGAGAGGGCAGTGAATGCCGAGT | 2.19 | 2.6 | -0.519 | -0.66 | 1.84 | 3.91 | 6.38 | 3.14 | 0.679 | 4.88 |
| CTGGAAAGGTCGTGCTCAGGTGAGTATACCAAAC | 0.634 | 1.35 | -0.0196 | 0.149 | 1.33 | 3.07 | -0.203 | 4.31 | -0.374 | 3.59 |
| TCTAGCAGGCCAGAGGATCACTCAAGAGGTACGG | 0.493 | -0.268 | -0.802 | -1.11 | -1.15 | -0.557 | -0.932 | -0.354 | -1.38 | -0.18 |
| TCTAGCAGGCCAGAGGGACACTCAAGAGGTACGG | 0.376 | -0.183 | -1.54 | -1.73 | -1.07 | -0.803 | -0.661 | -1.02 | -0.883 | 0.0919 |
| CCTAGTTGGTTAGGAGGTCACACACCGGATATGA | 1.46 | 3.63 | 0.832 | 1.05 | 4.26 | 4.03 | 1.84 | 4.45 | 1.79 | 3.42 |
| CCCTACGGGTCACTCCAGGTTATAGCATCGGAGT | 0.284 | 2.29 | -0.814 | -0.254 | 2.92 | 5.1 | 0.472 | 3.75 | 0.949 | 3.66 |
